Laboratory results published in PubChem BioAssay (NCATS).
Inconclusive results are not listed. Calls of active or inactive are those of the source. Unless noted, the call rests on the fitted dose curve.

How the values were obtained:
[1] = qHTS assay for small molecule agonists of retinoid X receptor alpha signaling (AID 588544); settings: HEK293T RXRa-UAS-bla, beta-lactamase reporter, 18 h; 530 nm emission;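 on activation: 0% = DMSO basal wells and 100% = reference agonist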
[2] = biological target: Retinoic acid receptor RXR-alpha (Homo sapiens) (UniProt P19793); assay: as above; settings: HEK293T RXRa-UAS-bla, beta-lactamase reporter, 18 h; series mostly up to 76.7 µM
Chain of Retinoic acid receptor RXR-alpha (Homo sapiens) (P19793 whole entry, looked up): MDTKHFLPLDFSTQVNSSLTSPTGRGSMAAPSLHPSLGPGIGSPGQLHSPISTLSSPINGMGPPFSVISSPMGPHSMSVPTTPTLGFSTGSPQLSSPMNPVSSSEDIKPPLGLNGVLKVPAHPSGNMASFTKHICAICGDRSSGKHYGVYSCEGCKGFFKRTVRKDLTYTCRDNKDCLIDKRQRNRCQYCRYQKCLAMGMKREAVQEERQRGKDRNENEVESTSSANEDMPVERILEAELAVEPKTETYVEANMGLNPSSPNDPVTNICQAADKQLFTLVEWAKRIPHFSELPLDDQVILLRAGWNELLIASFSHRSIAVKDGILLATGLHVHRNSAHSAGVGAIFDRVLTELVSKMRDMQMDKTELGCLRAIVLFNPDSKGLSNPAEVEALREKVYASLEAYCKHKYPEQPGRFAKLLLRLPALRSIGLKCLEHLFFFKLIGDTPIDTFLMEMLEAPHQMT

[3] = biological target: Thyroid hormone receptor beta (Homo sapiens) (UniProt P10828); assay: qHTS assay for small molecule agonists of thyroid hormone receptor beta signaling (AID 588545); settings: TR-UAS-bla GripTite HEK 293, beta-lactamase ratio, agonist mode, 18 h, percent of T3 response, DMSO as zero; series mostly up to 76.7 µM;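 further: 0% = DMSO only and 100% = 10 nM T3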
Chain of Thyroid hormone receptor beta (Homo sapiens) (P10828 whole entry, looked up): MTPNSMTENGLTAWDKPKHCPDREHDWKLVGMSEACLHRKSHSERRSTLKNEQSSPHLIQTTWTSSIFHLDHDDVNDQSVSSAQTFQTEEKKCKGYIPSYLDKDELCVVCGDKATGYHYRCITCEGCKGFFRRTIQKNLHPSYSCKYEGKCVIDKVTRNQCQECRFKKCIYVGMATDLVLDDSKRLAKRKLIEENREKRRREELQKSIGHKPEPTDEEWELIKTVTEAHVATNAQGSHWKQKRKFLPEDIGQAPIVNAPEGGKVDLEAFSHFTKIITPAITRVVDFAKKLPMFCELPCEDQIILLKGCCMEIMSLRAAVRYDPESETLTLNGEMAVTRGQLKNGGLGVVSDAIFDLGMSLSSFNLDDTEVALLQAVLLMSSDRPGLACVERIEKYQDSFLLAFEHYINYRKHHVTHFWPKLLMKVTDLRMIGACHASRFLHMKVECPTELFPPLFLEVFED
How it was run: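 TR-UAS-bla-GripTite HEK 293 cells in medium with 2% charcoal/dextran FBS, 0.1 mM NEAA and 1 mM sodium pyruvate were treated with titrated compounds for 18 hrs at 37 C. Beta-lactamase reporter was read with CCF4 dye (ex 405, em 460/530 nm); EC50 from Hill fits.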

[4] = qHTS assay for small molecule antagonists of retinoid X receptor alpha signaling (AID 588546; active means well fitted inhibition curve with a large enough effect in the signal ratio, with a control signal flat, not every such curve was filed as active; the % refers to the signal ratio;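 further: cells stimulated with 9-cis-retinoic acid as agonist; on the % scale 0 is the no-effect control and ±100 the full control effect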); settings: HEK293T RXRa-UAS-bla, beta-lactamase ratio, antagonist mode; measured here: W530 green channel, cytotoxicity proxy
How it was run: (§1)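 Beta-lactamase reporter inhibition, read as CCF4 fluorescence ratio (ex 405, em 460/530 nm) after 2 h at RT. HEK293T UAS-bla cells, 2500/well, were stimulated with 9-cis-RA at 500 or 100 nM final alongside test compound for 18 h at 37 C.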

[5] = biological target: Retinoic acid receptor RXR-alpha (Homo sapiens) (UniProt P19793); assay: as above; settings: HEK293T RXRa-UAS-bla, beta-lactamase ratio, antagonist mode
How it was run: as §1

[6] = biological target: Thyroid hormone receptor beta (Homo sapiens) (UniProt P10828); assay: qHTS assay for small molecule antagonists of thyroid hormone receptor beta signaling (AID 588547; active means well fitted inhibition curve with a large enough effect in the signal ratio, with a control signal flat, not every such curve was filed as active; the % refers to the signal ratio;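 further: cells stimulated with 0.4 nM T3 agonist during compound exposure; on the % scale 0 is the no-effect control and ±100 the full control effect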); settings: TR-UAS-bla HEK293, beta-lactamase ratio, antagonist mode, 18 h
How it was run: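 TR-UAS-bla GripTite HEK293 cells in 2% charcoal/dextran FBS medium were preincubated 4 h at 37 C, given compound (0.59 nM to 92 uM) plus 0.4 nM T3 (final) for 18 h, then CCF4 for 2 h at RT; Hill fit gave IC50.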

[7] = qHTS assay for small molecule agonists of the antioxidant response element (ARE) signaling pathway (AID 651741; active means well fitted activation curve with a large enough effect in the signal ratio; the % refers to the signal ratio; further: % of control where 0% means no effect); settings: HepG2 ARE-bla reporter, beta-lactamase FRET ratio, 16 h; series mostly up to 96 µM
How it was run: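 Reporter: beta-lactamase under ARE, stably in HepG2. Exposure: 16 h, 37 C, compounds delivered in DMSO by pin tool after 5 h cell preincubation. Readout: FRET substrate fluorescence after 2 h at RT.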

[8] = qHTS assay for small molecule activators of the p53 signaling pathway (AID 651743; active means well fitted activation curve with a large enough effect in the signal ratio, not every such curve was filed as active; the % refers to the signal ratio; further: % of control where 0% means no effect); settings: HCT-116 p53RE-bla, beta-lactamase FRET ratio, 16 h; stronger effect = higher value
How it was run: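 Agonist-mode quantitative HTS in HCT-116 cells carrying a p53-response-element beta-lactamase reporter; 16 h compound treatment at 37 C, then FRET substrate loading for 2 h at room temperature and fluorescence read.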

[9] = qHTS assay for small molecule activators of the nuclear factor-kappa B (NF-kB) signaling pathway (AID 651749; active means well fitted activation curve with a large enough effect in the signal ratio; the % refers to the signal ratio; further: % of control where 0% means no effect); settings: NF-kB-bla ME-180 cells, beta-lactamase FRET ratio, 16 h; stronger effect = higher value
How it was run: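 Human ME-180 cervical cells with an NF-kB-bla construct; compounds added via 23 nL pin transfer, DMSO as vehicle; incubation 16 hr. Reporter activity measured by FRET disruption.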

[10] = qHTS assay for small molecule disruptors of the mitochondrial membrane potential - 1 hr assay (AID 651754); settings: series mostly up to 92.2 µM; further: on the % scale 0 is the no-effect control and ±100 the full control effect; nearly all actives have a fitted effect of over 35% in size
How it was run: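 Loss of mitochondrial potential shifts the cationic dye from red mitochondrial aggregates to green cytoplasmic monomers. Cells (HepG2) are treated with compound for 1 hr before a 30 min dye incubation at 37C.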

[11] = qHTS assay for small molecule disruptors of the mitochondrial membrane potential - 5 hr assay (AID 651755); settings: JC-1-type ratio dye; series mostly up to 92.2 µM; further: on the % scale 0 is the no-effect control and ±100 the full control effect; nearly all actives have a fitted effect of over 40% in size
How it was run: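 Seed HepG2 overnight, add compound, incubate 5 hr at 37C and 5% CO2, stain 30 min with Mito-MPS, then measure monomer (490/535 nm) and aggregate (540/590 nm) fluorescence.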

[12] = biological target: Tumor necrosis factor (Homo sapiens) (UniProt P01375); assay: qHTS assay to identify small molecules that stimulate Tumor Necrosis Factor-alpha (TNF-alpha) secretion (AID 651757; active means well fitted curve in the direction sought with a large enough effect in the signal ratio; the % refers to the signal ratio; further: 0% is about no effect); settings: Human cells, HTRF 665/615 ratio; series mostly up to 92.2 µM
Chain of Tumor necrosis factor (Homo sapiens) (P01375 whole entry, looked up): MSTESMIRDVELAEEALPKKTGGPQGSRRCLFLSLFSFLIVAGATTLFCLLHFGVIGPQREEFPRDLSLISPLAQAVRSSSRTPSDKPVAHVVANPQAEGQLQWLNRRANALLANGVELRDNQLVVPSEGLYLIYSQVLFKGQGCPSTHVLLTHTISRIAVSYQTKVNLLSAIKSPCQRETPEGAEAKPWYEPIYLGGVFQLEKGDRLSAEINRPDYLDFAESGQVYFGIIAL
How it was run: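 Human monocytic THP-1 cells are plated, treated with compound and held at 37 C for 17 hrs. Labeled anti-TNF-alpha antibody mixture is then added; after 3 hr at room temperature, TR-FRET signal reports secreted TNF-alpha.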

[13] = biological target: Peroxisome proliferator-activated receptor alpha (Homo sapiens) (UniProt Q07869); assay: qHTS assay for small molecule agonists of the peroxisome proliferator-activated receptor alpha (PPARalpha) signaling pathway (AID 651778; active means well fitted curve in the direction sought with a large enough effect; an effect the other way counts as inactive or inconclusive; further: % of control where 0% means no effect); settings: PathHunter PPARalpha complementation, chemiluminescence, 6 h; stronger effect = higher value
Chain of Peroxisome proliferator-activated receptor alpha (Homo sapiens) (Q07869 whole entry, looked up): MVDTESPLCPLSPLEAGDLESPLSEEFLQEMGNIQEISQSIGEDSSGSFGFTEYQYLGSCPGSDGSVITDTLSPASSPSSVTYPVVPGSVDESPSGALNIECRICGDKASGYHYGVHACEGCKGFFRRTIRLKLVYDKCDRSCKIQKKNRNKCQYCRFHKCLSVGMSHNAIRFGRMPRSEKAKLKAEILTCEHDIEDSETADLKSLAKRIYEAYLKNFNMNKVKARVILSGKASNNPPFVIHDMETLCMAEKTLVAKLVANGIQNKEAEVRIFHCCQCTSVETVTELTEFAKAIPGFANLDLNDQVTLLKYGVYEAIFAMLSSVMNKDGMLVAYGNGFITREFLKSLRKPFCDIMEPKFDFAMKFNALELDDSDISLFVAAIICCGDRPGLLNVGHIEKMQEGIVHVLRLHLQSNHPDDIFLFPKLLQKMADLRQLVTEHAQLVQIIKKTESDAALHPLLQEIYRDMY
How it was run: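 Cells plated at 2,000/well and held overnight at 37 C, 5% CO2, then compound added by pin tool for 6 hr; after PathHunter detection reagent and 60 min at room temperature, chemiluminescence from enzyme complementation was read.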

[14] = qHTS assay for small molecule agonists of the antioxidant response element (ARE) signaling pathway measured by Nrf2-dependant transcriptional activity (AID 720636; active means well fitted curve in the direction sought with a large enough effect in the repeat runs; an effect the other way counts as inactive or inconclusive;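 further: HepG2 cells with an ARE-driven luciferase reporter; % of control where 0% means no effect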); settings: ARE-luc HepG2, Nrf2 luciferase reporter, 16 h; series mostly up to 92.4 µM
How it was run: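 Attachment 6 hr at 37 C, then compound versus DMSO vehicle for 16 hr in ARE-luc HepG2 cells (1% dialyzed FBS); luminescence recorded 30 min after ONE-Glo addition at room temperature.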

[15] = qHTS assay for small molecule antagonists of the retinoid-related orphan receptor gamma (ROR-gamma) signaling pathway - cell viability counter screen (AID 720652; active means well fitted curve in the direction sought with a large enough effect in the repeat runs; an effect the other way counts as inactive or inconclusive;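 further: CHO reporter cells with doxycycline-induced ROR-gamma expression; compound exposure lasted 16 hr before ATP read; on the % scale 0 is the no-effect control and ±100 the full control effect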); settings: RORgamma reporter cell line viability counter screen; series mostly up to 92.2 µM
How it was run: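 Steps: seed CHO cells bearing TET-inducible ROR and ROR response element-luciferase; rest 5 hr at 37 C; add compound, then doxycycline; incubate 16 hr; add CellTiter-Glo and read luminescence as ATP-based viability.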

[16] = qHTS assay to identify small molecules that stimulate interleukin-8 (IL-8) secretion (AID 651758; active means well fitted activation curve with a large enough effect in the signal ratio; the % refers to the signal ratio; further: 0% is about no effect); settings: HTRF ratio (665/615); series mostly up to 92.2 µM
How it was run: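 Quantitative HTS in THP-1 monocytic cells at 2000 cells per well, with 16 hrs compound incubation at 37 C. IL-8 in the medium was then quantified by HTRF immunoassay, read after 1-3 hrs at room temperature.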

[17] = qHTS assay for small molecule agonists of the antioxidant response element (ARE) signaling pathway measured by Nrf2-dependant transcriptional activity - cell viability counter screen (AID 720653; active means well fitted curve in the direction sought with a large enough effect in the repeat runs; an effect the other way counts as inactive or inconclusive; further: on the % scale 0 is the no-effect control and ±100 the full control effect); settings: ARE-bla HepG2 viability, CellTiter-Glo ATP luminescence, 16 h; stronger effect = lower value
How it was run: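 ARE-bla HepG2 cells (2,000/well) rested 5 hrs at 37C/5% CO2, then exposed to compounds in DMSO for 16 hrs. Viability was read in the same wells as intracellular ATP by luminescence, 30 min at room temperature after reagent addition.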

[18] = qHTS assay for environmental chemicals that activate the Aryl hydrocarbon Receptor (AhR) signaling pathway (AID 651777; active means well fitted curve in the direction sought with a large enough effect; an effect the other way counts as inactive or inconclusive; further: % of control where 0% means no effect; nearly all actives have a fitted effect of over 15% in size); settings: 1A2-DRE human hepatoma cells, luciferase, 24 h; activation: stronger effect = higher value
How it was run: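 Concentration–response screening used 1,200 1A2-DRE cells per well, 24 hr compound exposure (37 C, 5% CO2), and One-Glo luminescence as the AhR-driven CYP1A2 reporter signal.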

[19] = biological target: Voltage-gated inwardly rectifying potassium channel KCNH2 (Homo sapiens) (UniProt Q12809); assay: qHTS Assay for Small Molecule Inhibitors of the Human hERG Channel Activity (AID 588834; active means well fitted curve in the direction sought with a large enough effect; an effect the other way counts as inactive or inconclusive;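 further: top concentration of the series differs between compounds; on the % scale 0 is the no-effect control and ±100 the full control effect; lower thallium flux fluorescence means stronger hERG block; nearly all actives have a fitted effect of over 50% in size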); settings: U2OS BacMam hERG, FluxOR thallium flux fluorescence; series mostly up to 92.2 µM
Chain of Voltage-gated inwardly rectifying potassium channel KCNH2 (Homo sapiens) (Q12809 whole entry, looked up): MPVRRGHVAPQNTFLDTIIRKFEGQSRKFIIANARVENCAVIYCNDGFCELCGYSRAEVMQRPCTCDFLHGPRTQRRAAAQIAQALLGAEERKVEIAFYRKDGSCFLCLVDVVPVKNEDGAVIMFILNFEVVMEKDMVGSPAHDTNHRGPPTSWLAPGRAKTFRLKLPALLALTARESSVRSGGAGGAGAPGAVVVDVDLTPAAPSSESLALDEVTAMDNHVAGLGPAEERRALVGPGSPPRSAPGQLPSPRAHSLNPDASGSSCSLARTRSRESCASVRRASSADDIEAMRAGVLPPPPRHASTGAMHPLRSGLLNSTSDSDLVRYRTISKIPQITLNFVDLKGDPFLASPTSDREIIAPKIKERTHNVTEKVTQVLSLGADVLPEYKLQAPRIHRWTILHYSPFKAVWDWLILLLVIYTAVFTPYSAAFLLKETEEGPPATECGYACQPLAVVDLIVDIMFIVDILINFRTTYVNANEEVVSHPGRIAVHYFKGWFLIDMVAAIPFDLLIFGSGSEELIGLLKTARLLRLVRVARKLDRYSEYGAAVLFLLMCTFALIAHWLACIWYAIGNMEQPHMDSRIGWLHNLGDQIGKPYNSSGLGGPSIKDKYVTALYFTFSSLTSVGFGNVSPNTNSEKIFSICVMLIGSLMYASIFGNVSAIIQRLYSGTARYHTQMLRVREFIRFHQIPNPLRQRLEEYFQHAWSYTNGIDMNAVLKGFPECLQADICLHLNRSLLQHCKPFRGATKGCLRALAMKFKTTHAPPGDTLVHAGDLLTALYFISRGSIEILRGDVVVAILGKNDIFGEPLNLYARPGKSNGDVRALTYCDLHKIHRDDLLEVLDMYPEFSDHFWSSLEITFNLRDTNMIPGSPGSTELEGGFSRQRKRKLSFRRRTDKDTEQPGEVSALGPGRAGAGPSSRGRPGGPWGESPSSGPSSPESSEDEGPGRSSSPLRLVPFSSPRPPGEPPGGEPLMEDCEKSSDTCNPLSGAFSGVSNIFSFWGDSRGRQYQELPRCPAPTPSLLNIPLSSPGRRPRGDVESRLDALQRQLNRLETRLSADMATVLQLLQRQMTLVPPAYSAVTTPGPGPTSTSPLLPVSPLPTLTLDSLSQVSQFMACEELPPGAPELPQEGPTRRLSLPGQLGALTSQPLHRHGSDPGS
How it was run: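 Step 1: BacMam hERG transduction of U2OS, 4 hrs RT. Step 2: overnight 37 °C, plate 2000 cells/well, 4 hr. Step 3: FluxOR load, compound 10 min, stimulate, read fluorescence.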

[20] = biological target: Nuclear receptor ROR-gamma (Homo sapiens) (UniProt P51449); assay: qHTS assay for small molecule antagonists of the retinoid-related orphan receptor gamma (ROR-gamma) signaling pathway (AID 651802; active means well fitted curve in the direction sought with a large enough effect; an effect the other way counts as inactive or inconclusive;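 further: CHO cells with doxycycline-induced ROR-gamma expression; on the % scale 0 is the no-effect control and ±100 the full control effect; nearly all actives have a fitted effect of over 60% in size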); settings: ROR-gamma antagonist cell reporter assay; series mostly up to 92.2 µM
Chain of Nuclear receptor ROR-gamma (Homo sapiens) (P51449 whole entry, looked up): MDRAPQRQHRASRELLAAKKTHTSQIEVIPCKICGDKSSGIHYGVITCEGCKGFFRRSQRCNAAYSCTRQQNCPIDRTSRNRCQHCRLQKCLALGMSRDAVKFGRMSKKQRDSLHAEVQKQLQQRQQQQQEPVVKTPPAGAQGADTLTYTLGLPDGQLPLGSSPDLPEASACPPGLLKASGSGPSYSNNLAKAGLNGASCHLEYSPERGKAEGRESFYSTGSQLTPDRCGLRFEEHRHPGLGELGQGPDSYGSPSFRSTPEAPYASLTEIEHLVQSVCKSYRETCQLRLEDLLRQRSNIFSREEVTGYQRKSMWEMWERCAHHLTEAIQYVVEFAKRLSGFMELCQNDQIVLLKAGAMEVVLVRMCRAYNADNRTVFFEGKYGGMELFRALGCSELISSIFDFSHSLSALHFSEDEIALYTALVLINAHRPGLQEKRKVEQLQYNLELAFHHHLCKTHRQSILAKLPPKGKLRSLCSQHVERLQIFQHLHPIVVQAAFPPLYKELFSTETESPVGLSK
How it was run: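 Steps: cells dispensed; compound or DMSO transferred by pin tool; doxycycline added to induce the ROR response element-driven luciferase; plates held 16hr at 37C; ONE-Glo added and luminescence measured.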

OCCO
max response [1]: 7.28%
outcome [2]: inactive
outcome [3]: inactive
max response [4]: 0.506%
max response [5]: 11.2% (inactive)
activity change % (negative = inhibition) [6]: 21% (inactive)
Potency [7]: inactive
activation [8]: -3.22% (inactive)
activation [9]: -0.33% (inactive)
Potency [10]: inactive
Potency [11]: inactive
Potency [12]: inactive
max response [13]: -4.04% (inactive)
outcome [14]: inactive
Potency [15]: inactive

CC(C)Cc1nccs1
max response [1]: -0.474%
outcome [2]: inactive
outcome [3]: inactive
max response [4]: -5.6%
max response [5]: 12.1% (inactive)
activity change % (negative = inhibition) [6]: 0.497% (inactive)
Potency [7]: inactive
activation [8]: 0.156% (inactive)
activation [9]: 0.674% (inactive)
Potency [10]: inactive
Potency [11]: inactive
Potency [12]: inactive
Potency [16]: inactive
max response [13]: -1.04% (inactive)
outcome [14]: inactive
Potency [15]: inactive
max response [17]: 25.9% (inactive)

CCC(C)(C)C(=O)O
max response [1]: -9.68%
outcome [2]: inactive
outcome [3]: inactive
max response [4]: -3.08%
max response [5]: 6.62% (inactive)
activity change % (negative = inhibition) [6]: -3.87% (inactive)
Potency [7]: inactive
activation [8]: 0.0165% (inactive)
activation [9]: -0.114% (inactive)
Potency [11]: inactive
Potency [12]: inactive
activation [18]: 0.179% (inactive)
outcome [14]: inactive
Potency [15]: inactive
max response [17]: -0.295% (inactive)

C/C(C=O)=C/c1ccccc1
max response [1]: -15.6%
outcome [2]: inactive
outcome [3]: inactive
max response [4]: 2.35%
max response [5]: -7.56% (inactive)
activity change % (negative = inhibition) [6]: -5.38% (inactive)
Potency [19]: inactive
activation [9]: -1.45% (inactive)
Potency [12]: inactive
activation [18]: -1.35% (inactive)
max response [13]: -3.84% (inactive)
Potency [20]: inactive
outcome [14]: inactive
Potency [15]: inactive
max response [17]: -7.12% (inactive)

CC(C)=CCl
max response [1]: 6.48%
outcome [2]: inactive
outcome [3]: inactive
max response [4]: -7.86%
max response [5]: 7.55% (inactive)
activity change % (negative = inhibition) [6]: -1.53% (inactive)
Potency [7]: inactive
activation [8]: -2.89% (inactive)
activation [9]: 0.211% (inactive)
Potency [10]: inactive
Potency [12]: inactive
Potency [16]: inactive
activation [18]: 2.36% (inactive)
max response [13]: 0.634% (inactive)
outcome [14]: inactive
Potency [15]: inactive

CC(C)(O)CCC(C)(C)O
max response [1]: -8.68%
outcome [2]: inactive
outcome [3]: inactive
max response [4]: -5.49%
max response [5]: 1.42% (inactive)
activity change % (negative = inhibition) [6]: 4.09% (inactive)
Potency [19]: inactive
activation [8]: -3.36% (inactive)
Potency [10]: inactive
Potency [12]: inactive
activation [18]: 1.58% (inactive)
max response [13]: -3.81% (inactive)
outcome [14]: inactive
Potency [15]: inactive
max response [17]: -2.27% (inactive)

CC(=O)c1cc(C)oc1C
max response [1]: -2.61%
outcome [2]: inactive
outcome [3]: inactive
max response [4]: 4.07%
max response [5]: 0.525% (inactive)
activity change % (negative = inhibition) [6]: -4.91% (inactive)
Potency [7]: inactive
activation [8]: -2.3% (inactive)
activation [9]: -0.373% (inactive)
Potency [10]: inactive
Potency [11]: inactive
Potency [12]: inactive
activation [18]: 0.74% (inactive)
max response [13]: -8.47% (inactive)
outcome [14]: inactive
Potency [15]: inactive
max response [17]: 1.5% (inactive)
